In PubChem BioAssay AID493000 (Johns Hopkins Ion Channel Center, 2010) one finds activity (percent) data, which are given here for 87 compounds.

Each structure is given as a SMILES string. About 390 (21%) of roughly 1,900 compounds were called active. No rule for the calls is given here. Not all results are given here.

This experiment can be described thus: nonspecific enhancement of M3R calcium signal without RGS4 – HEK293 M3R, non-induced cells, counter-screen for RGS4 inhibitor project, confirmation (AID 493000).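 Also: RGS4 induction absent so cells express M3R without RGS4.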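 As to activity (percent): higher means more calcium signal and flags a non-specific hit.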 Particulars: carbachol calcium Fluo-4, at 10 µM, submaximal (EC20) carbachol stimulus; active compounds read high, buffer wells 0%, carbachol control wells 100%.
Regarding `COc1cc(/C=C2/C(=O)NN(c3cccc(Cl)c3)C2=O)cc(Br)c1O`, the activity (percent) was 28.5% (active). Take `O=C1c2ccccc2NC(c2ccc(-c3cccc(Cl)c3)o2)N1O` (configuration not stated): the activity (percent) entry was “inactive”.

On to `COc1ccc(OC)c(S(=O)(=O)N2CCCC(C(=O)N3CCC(C(N)=O)CC3)C2)c1` (configuration not stated), for which the activity (percent) result was “inactive”. As for `COc1ccc(C(C[N+](=O)[O-])n2nc(C)cc2C)cc1` (configuration not stated), the activity (percent) result was “inactive”.

Regarding `COc1cc2c(cc1O)C(SC)=NC(C)(C)C2`, the activity (percent) result was “inactive”. Regarding `O=C(Nc1ccccc1)OCc1cc(-c2ccc(Cl)cc2)on1`, the activity (percent) entry is “inactive”. For the compound `CC(C)Cc1nc(Nc2ccc(S(=O)(=O)N3CCCC3)cc2)c2nnn(Cc3ccccc3)c2n1`, the activity (percent) result is “inactive”. For the compound `CCOC(=O)[C@@H]1[C@H]2COc3ccc(Br)cc3[C@H]2N2C(=O)N(c3ccc(Cl)cc3)C(=O)[C@@]12C`, the activity (percent) entry is “inactive”.

On to `O=C(Nc1ccc(Cl)cc1)OCc1cc(-c2ccccc2)on1`, for which the activity (percent) entry is “inactive”. In the case of `CNCC(O)c1ccc(O)c(O)c1` (configuration not stated), the activity (percent) result is “inactive”.

`COC(=O)C1CCN(C(=O)c2cc(=O)[nH]c3ccccc23)CC1`: the activity (percent) entry was “inactive”. Turning to `CCCCOC(=O)CNc1nnc(SCC(=O)OCC)[nH]c1=O`, the activity (percent) entry is “inactive”.

For the compound `CCn1c(O)c(N=NC2=NC(=O)CS2)c2cc(C)ccc21`, the activity (percent) result is “inactive”.

With `O=C(/C=C/c1ccc(Cl)c([N+](=O)[O-])c1)c1cccnc1`, the activity (percent) is 43.5% (active). Turning to `CCCCC1S/C(=N/N=C/c2cccs2)NC1=O` (configuration not stated), the activity (percent) result is “inactive”. Regarding `Cc1ccc(SC(CC(=O)c2ccc(C(C)(C)C)cc2)C(=O)O)cc1` (configuration not stated), the activity (percent) entry is “inactive”. The entry for `Cc1nn(C(C)C(=O)N2CCOCC2)c(=O)c2nn(-c3ccccc3)c(C)c12` (configuration not stated) is “inactive”; for `O=C(/C=C/Sc1ncn[nH]1)c1ccc(Cl)cc1` it is 32.5% (active). The entry for `O=C(COC(=O)c1cccc(Br)c1)Nc1cccc2c1C(=O)c1ccccc1C2=O` is “inactive”; for `C=CCSc1nc2c(c(=O)[nH]1)C(C(C)C)C(C#N)=C(N)O2` (configuration not stated) it is 49.5% (active).

On to `Nc1ccccc1SC(C[N+](=O)[O-])c1ccccc1` (configuration not stated), for which the activity (percent) entry is “inactive”.

On to `O=[N+]([O-])/C=C/c1ccc2c(ccn2Cc2ccccc2)c1`, for which the activity (percent) result is “inactive”. Regarding `CCOC(=O)C1CCN(C(c2cc3cc(C)cc(C)c3[nH]c2=O)c2nnnn2C2CCCCC2)CC1` (configuration not stated), the activity (percent) entry was “inactive”. For the compound `Cc1ccc(Nc2nc(N)nc(CSc3nnc(C)s3)n2)cc1`, the activity (percent) entry is “inactive”. Consider `Cc1ccc(C)c(Cn2nnc3c(=O)[nH]c(C(=O)Nc4ccc(F)cc4)nc32)c1`, for which the activity (percent) was 45.5% (active). With `S=c1[nH]nc(-c2cccnc2)n1/N=C/C(Cl)=C\c1ccccc1`, the activity (percent) entry was “inactive”. Turning to `O=C(N/N=C/c1ccccc1O)/C(=C/c1ccccc1)CCO`, the activity (percent) result was “inactive”.

Consider `COc1cc(/C=C2/SC(=S)N(Cc3ccccc3)C2=O)cc(OC)c1O`, for which the activity (percent) entry is “inactive”. The value for `Brc1ccc(-c2csc(N/N=C/c3cccnc3)n2)cc1` was “inactive”. In the case of `O=C(O)C(c1ccccc1)N1C(=O)/C(=C\c2ccc(-c3cccc(Cl)c3)o2)SC1=S` (configuration not stated), the activity (percent) result is “inactive”. Turning to `Cc1cc(C)nc(S/C=C/C(=O)c2ccccc2)n1`, the activity (percent) entry is “inactive”. For the compound `O=C(O)c1ccc2c(c1)C(=O)N(c1ccc(/C=C/C(=O)c3ccccc3)cc1)C2=O`, the activity (percent) is 32% (active). Regarding `CC(C)c1nc(SCC(=O)Nc2cccc(C(=O)O)c2)c2c3c(sc2n1)CCCC3`, the activity (percent) is 41.5% (active).

With `CCOc1ccc(NC(=O)C/C(C)=N/NC(=O)Cc2cccs2)cc1`, the activity (percent) entry was “inactive”.

Regarding `Oc1ccc(/C=N/Nc2ccc(C(F)(F)F)cn2)cc1O`, the activity (percent) is 34.5% (active).

Regarding `COc1ccc(-c2csc(Nc3ccc(O)cc3)n2)cc1`, the activity (percent) entry was “inactive”.

Turning to `COc1ccccc1C1C(C#N)=C(N)Oc2c1c(-c1ccccc1)nn2-c1ccccc1` (configuration not stated), the activity (percent) was 34.5% (active). As to `COc1ccc(/C(O)=C2/C(=O)C(=O)N(c3nc(C)c(C)s3)C2c2ccco2)cc1` (configuration not stated), the activity (percent) result is “inactive”. For `CNc1nc(Nc2ccc(C)c(Cl)c2)nc(N)c1[N+](=O)[O-]`, the activity (percent) entry was “inactive”. In the case of `CCc1ccc2oc(-c3ccc(N)cc3)nc2c1`, the activity (percent) was 37.5% (active).

As for `O=C1Nc2ccc(Br)cc2/C1=N/N=C/C1=C(N2CCOCC2)C(=C\c2ccccc2)/CC1`, the activity (percent) is 31.5% (active). Consider `COc1ccc2c(c1OC)C(=O)OC2Nc1nc(-c2ccccc2)cs1` (configuration not stated), for which the activity (percent) result is “inactive”.

As to `COC(=O)Cn1cc(/C=C/[N+](=O)[O-])c2ccccc21`, the activity (percent) is 38% (active). Turning to `O=C(CCN1CCc2ccccc2C(O)(c2ccccc2)C1)c1ccc2c(c1)OCCO2` (configuration not stated), the activity (percent) was 34.5% (active). Turning to `Cc1nn2c(=O)cc(COC(=O)c3ccc(NC(=O)C(C)(C)C)cc3)nc2s1`, the activity (percent) result is “inactive”.

As to `Cc1cc(-c2n[nH]c(=S)n2/N=C/C(Br)=C/c2ccccc2)n[nH]1`, the activity (percent) result is “inactive”. The entry for `CCc1nnc(NS(=O)(=O)c2ccc(N=Cc3c(C)[nH]n(-c4ccc(C)cc4)c3=O)cc2)s1` is “inactive”. The entry for `C=C(C)C(=O)O[C@H]1C/C(C)=C\C(=O)/C=C(\C)[C@H](O)[C@@H]2OC(=O)C(=C)[C@@H]21` is “inactive”; for `C[C@H](NC(=O)c1nc[nH]c1C(=O)NCC(=O)OC(C)(C)C)c1ccccc1` it is “inactive”. The value for `CCc1ccc(C2C(C#N)=C(N)N(N3CCOCC3)C3=C2C(=O)CC(C)(C)C3)s1` (configuration not stated) was “inactive”; that for `O=C(/C=C/c1ccc(Cl)c([N+](=O)[O-])c1)c1ccc(O)cc1` was 43.5% (active). Regarding `O=C(O)c1ccc2c(=O)n3c(nc2c1)/C(=C/c1ccc(Cl)c([N+](=O)[O-])c1)CC3`, the activity (percent) result is “inactive”. In the case of `CC(=O)Nc1ccc(S(=O)(=O)Nc2nc(-c3ccc(C(C)(C)C)cc3)cs2)cc1`, the activity (percent) is 51% (active). For the compound `CS(=O)(=O)N(CC(O)Cn1c2ccccc2c2ccccc21)c1cccc2ccccc12` (configuration not stated), the activity (percent) result is “inactive”.

Consider `COCCCNC(=S)N(CCN(C)C)Cc1cc2cc3c(cc2[nH]c1=O)OCCO3`, for which the activity (percent) entry was “inactive”.

Take `O=[N+]([O-])c1c(NCCO)cc(Sc2nc3ccccc3s2)c2nonc12`: the activity (percent) result was “inactive”. As for `CCOC(=O)C1=NN(c2ccc(Cl)cc2)/C(=C/C2=NCCc3cc(OC)c(OC)cc32)S1`, the activity (percent) entry is “inactive”. With `Cc1c(NC(=O)c2coc(=O)c(Br)c2)c(=O)n(-c2ccccc2)n1C`, the activity (percent) entry was “inactive”. `Cc1nc(Nc2ccc(S(=O)(=O)N3CCCC3)cc2)c2nnn(Cc3ccccc3)c2n1`: the activity (percent) result is “inactive”. Consider `O=C(NCc1ccccc1)c1ccc(S(=O)(=O)Nc2cccc(C(F)(F)F)c2)cc1`, for which the activity (percent) entry was “inactive”. With `COc1ccc(S(=O)(=O)Nc2ccc(O)c(Sc3nc4ccccc4s3)c2)cc1`, the activity (percent) entry was “inactive”. The entry for `C#CCOc1ccc(/C=C2/C(=O)ON=C2C)cc1OCC` is “inactive”; for `Cc1ccc(/C=C2\CCn3c2nc2cc(C(=O)O)ccc2c3=O)c(C)c1` it is 33% (active); for `Cc1ccc(Nc2nc(N)nc(CN3CCN(Cc4ccccc4)CC3)n2)cc1Cl` it is “inactive”. The value for `Cc1ccc(-c2c3c(=O)n(C)c(=O)n(C)c3cn2-n2cnnc2)cc1` was “inactive”; that for `O=C1NC(c2ccc(-c3ccccc3[N+](=O)[O-])o2)C(C(=O)c2ccc(Cl)cc2)C(O)(C(F)(F)F)N1` (configuration not stated) was 38.5% (active). With `Nc1cccc(-c2cc(-c3ccccc3)nc(-c3cccc(N)c3)n2)c1`, the activity (percent) result is “inactive”. For the compound `Cc1nc(-c2ccccc2)sc1C(=O)/C=C/c1ccccc1`, the activity (percent) entry was “inactive”. As for `COc1ccc(NCc2nnc(SCc3ccccc3)n2-c2ccc(OC)cc2)cc1`, the activity (percent) entry is “inactive”. For `Cc1ccc(NC(=O)c2c(NC(=O)CCC(=O)O)sc3c2CCCCC3)cc1`, the activity (percent) entry was “inactive”. With `Cc1ccc(Sc2cc(N3CCOCC3)nc(-c3ccccc3)n2)cc1`, the activity (percent) is 55.5% (active). As to `Cn1c(-c2ccco2)nc2cc3ccccc3cc21`, the activity (percent) result was “inactive”.

Turning to `Cc1ccc(S/C(=N\S(=O)(=O)c2ccc(Cl)cc2)c2ccccc2)cc1`, the activity (percent) entry is “inactive”. Turning to `Oc1ccc(-c2[nH]ncc2-c2nc3ccccc3s2)c(O)c1`, the activity (percent) entry is “inactive”. The entry for `CCC(c1nnnn1Cc1ccco1)N(Cc1cc2cc(OC)ccc2[nH]c1=O)C1CCCCC1` (configuration not stated) is “inactive”; for `O=C(NCCCc1ccccc1)C1CCC(CNc2c(N3CCCCC3)c(=O)c2=O)CC1` (configuration not stated) it is “inactive”. `C#CCOc1ccc(/C=C2/C(=O)NN(c3ccccc3)C2=O)cc1OC`: the activity (percent) entry is “inactive”. Consider `COc1ccc(/C=C/C(=O)c2ccc(OC)cc2O)cc1`, for which the activity (percent) result is “inactive”.

As to `COc1cc(Br)cc(/C=N/c2ncn[nH]2)c1O`, the activity (percent) result was “inactive”. As for `C=CCOc1ccc(/C=C2/C(=O)ON=C2C)cc1OCC`, the activity (percent) was 32.5% (active). Regarding `Cc1ccsc1/C=N/n1c(=S)[nH]nc(C)c1=O`, the activity (percent) result is “inactive”.

For the compound `O=S(=O)(Nc1nccs1)c1ccc2c(c1)OCCO2`, the activity (percent) result was “inactive”.

On to `C1=C(N2CCOCC2)/C(=C/c2nc3ccccc3[nH]2)CC1`, for which the activity (percent) result is “inactive”. Regarding `COc1cc(/C=C2/C(=O)ON=C2C)ccc1OCc1ccccc1F`, the activity (percent) entry is “inactive”. The entry for `Cc1noc(NS(=O)(=O)c2ccc(N/C=C/C(=O)c3ccccc3)cc2)c1C` is “inactive”.

`CCOc1ccc(/C=N/NC(=O)CSc2ccccn2)cc1O`: the activity (percent) entry is “inactive”. The value for `c1ccc(C[C@H]2CNCCN2CCC23CC4CC(CC(C4)C2)C3)cc1` was “inactive”.
